Data from PubChem BioAssay (NCATS).
Inconclusive results are not listed. Where a call stands in place of a potency, no number is given. The source made the active and inactive calls. The call rests on the fitted dose curve; in most records, active means well fitted curve in the direction sought with a large enough effect; inconclusive means small, poorly fitted or top-dose-only effect, or another doubt; inactive means no such curve, though single readings can be large; an effect the other way counts as inactive or inconclusive.

Legend:
[1] = biological target: Aldehyde dehydrogenase, mitochondrial (Homo sapiens) (UniProt P05091); assay: qHTS for Inhibitors of the Aldehyde Dehydrogenase Family (ALDH2) Primary screen (AID 2061308); details: ALDH2 enzyme inhibition qHTS, 1536-well; series mostly up to 56 µM; further: nearly all actives have a fitted effect of over 55% in size
[2] = biological target: Retinaldehyde dehydrogenase 3 (Homo sapiens) (UniProt P47895); assay: qHTS for Inhibitors of the Aldehyde Dehydrogenase Family (ALDH1A3) Primary screen (AID 2061315); details: ALDH inhibition qHTS; series mostly up to 56 µM

Row | SMILES | Potency [1] | Potency [2]
1 | O=C1CCCC2=C1C(c1[nH]ncc1Cl)N=C(Nc1ccn[nH]1)N2 (configuration not stated) | inactive | inactive
2 | Cn1nnnc1Sc1ncnc2scc(-c3cccc(S(C)(=O)=O)c3)c12 | inactive | inactive
3 | Cn1nnnc1Sc1ncnc2scc(-c3cccc4ccccc34)c12 | inactive | inactive
4 | CCCn1c(C)nc2c(NCCO)nc(C)nc21 | inactive | inactive
5 | CCOC(=O)CCCC(=O)Nc1ncnc2c1C(c1ccccc1)c1c(ccc3ccccc13)O2 (configuration not stated) | inactive | inactive
6 | Cc1cc2c(s1)c1cnn(Cc3c(Cl)cccc3Br)c(=O)c1n2C | inactive | inactive
7 | CC(=O)N1CCN(S(=O)(=O)c2ccc3c(c2)CC(=O)N3)CC1 | inactive | inactive
8 | NC(=O)C1CCN(c2nc(-c3cccc([N+](=O)[O-])c3)cs2)CC1 | inactive | inactive
9 | CC1(C)CC[C@]2(C(=O)O)CC[C@]3(C)C(=CCC4[C@@]5(C)C[C@@H](O)[C@H](O)C(C)(C)C5CC[C@]43C)C2C1 (some centres not stated) | inactive | inactive
10 | O=C(OCC#CCSc1nnc(-c2ccc(Cl)cc2)o1)c1ccc(F)cc1 | inactive | inactive
11 | O=S(=O)(Nc1nc(CN2CCOCC2)nc2sc3c(c12)CCCC3)c1ccc2ccccc2c1 | inactive | inactive
12 | COc1ccc(C2=Nn3c(nnc3-c3ccccc3Cl)SC2)cc1OC1CCOC1 (configuration not stated) | inactive | inactive
13 | O=C(Nc1ccc(Cl)c(Cl)c1)Nc1ncc(-c2ccncc2)s1 | inactive | inactive
14 | COc1ccc(OC)c(C2=Nn3c(nnc3-c3cc(OC)ccc3OC)SC2)c1 | inactive | inactive
15 | O=C1CCCC2=C1C(c1[nH]ncc1Cl)NC(=NCc1ccccc1)N2 (configuration not stated) | inactive | inactive
16 | CCOc1ccccc1-c1nnc2n1N=C(c1cc(OC)ccc1OC)CS2 | inactive | inactive
17 | OCC#CCSc1nnc(-c2cccc3ccccc23)o1 | inactive | inactive
18 | COc1cc(O)c(C(CC(=O)N2CCC(c3ccccc3)CC2)c2ccc3c(c2)OCO3)c(OC)c1 (configuration not stated) | inactive | inactive
19 | Cc1ccc(OCCn2c(CCNC(=O)/C=C/c3ccccc3Br)nc3ccccc32)cc1 | inactive | inactive
20 | Cc1cc(N2C(=O)c3ccccc3C2=O)no1 | inactive | inactive
21 | Cc1cccc(C2N=C(Nc3nc4ccccc4o3)NC3=C2C(=O)CCC3)c1 (configuration not stated) | inactive | inactive
22 | O=[S+]([O-])(c1ccc2c(c1)OCCO2)N1CCN([S+](=O)([O-])c2ccccc2Br)CC1 | inactive | inactive

Row | SMILES | Potency [1] | Potency [2]
23 | Cc1cc(-c2cnc(N)c3c(-c4ccc5scnc5c4)csc23)n(C)n1 | inactive | inactive
24 | COC1CC(=O)C23C(=O)NC(CC(C)C)C2C(C)C(C)=CC3/C=C(\C)CCC1O (configuration not stated) | inactive | inactive
25 | Cc1cccc(-n2cnc3cc(C(=O)N4CCCCCC4)ccc32)c1 | inactive | inactive
26 | CC(C)c1ccccc1-c1nc(NCc2ccc(-c3cccnc3)cc2)c2occc2n1 | inactive | inactive
27 | O=C(CSc1nc(-c2ccc(F)cc2)nc2c1Cc1ccccc1O2)Nc1ccc(F)cc1 | inactive | inactive
28 | O=C(Nc1ccc2ccccc2c1)Nc1nnc(-c2ccc(O)cc2)s1 | inactive | inactive
29 | Cc1cc(C)n2ncc(C(=O)Nc3cccc(C(F)(F)F)c3)c2n1 | inactive | inactive
30 | O=C(OCC#CCSc1nnc(-c2cccc3ncccc23)o1)c1ccc(F)cc1 | inactive | inactive
31 | Cc1ccc(S(=O)(=O)Nc2ccccc2Nc2nc(-c3ccccc3)cs2)cc1 | inactive | inactive
32 | COc1ccc(-c2nnc3n2N=C(c2ccc(OC)c(OC)c2)CS3)c(OC)c1 | inactive | inactive
33 | CN(C)c1cnc2c(O)cccc2c1 | inactive | inactive
34 | Cc1ccc(-c2nc(NCC(=O)Nc3cccc(C(=O)O)c3)c3ccccc3n2)cc1 | inactive | inactive
35 | CS(=O)(=O)c1ccc(C(=O)OC(C(=O)NC2C3CC4CC(C3)CC2C4)c2ccccc2)cc1[N+](=O)[O-] (configuration not stated) | inactive | inactive
36 | C[C@@H]1CC[C@]2(C(=O)O)CC[C@]3(C(=O)O)C(=CCC4[C@@]5(C)CC[C@H](O[C@@H]6O[C@@H](C)[C@H](O[C@@H]7O[C@H](CO)[C@@H](O)[C@H](O)[C@H]7O)[C@@H](O)[C@H]6O)C(C)(C)C5CC[C@]43C)C2[C@H]1C (some centres not stated) | inactive | inactive
37 | O=C(NCCc1nc2ccccc2n1CCOc1cc(F)ccc1F)C1CCCCC1 | inactive | inactive
38 | CNc1oc(-c2cccc3cnccc23)nc1C#N | inactive | inactive
39 | CC1(C(=O)O)CCCC2(C)C3CCC4CC3(CCC12)CC4(O)CO (configuration not stated) | inactive | inactive
40 | CCC(=O)NC(c1cc(Cl)c2cccnc2c1O)C1CC1 (configuration not stated) | inactive | inactive
41 | Cn1cnc(CN=C2NC3=C(C(=O)CCC3)C(c3[nH]ncc3Cl)N2)c1 (configuration not stated) | inactive | inactive
42 | CCOc1ccccc1OCCNC(C)Cc1ccc(OC)c(S(N)(=O)=O)c1 (configuration not stated) | inactive | inactive
43 | O=S(=O)(NCCCCNS(=O)(=O)c1c(F)cccc1F)c1ccc2c(c1)OCCO2 | inactive | inactive
44 | COc1ccc2c(=O)n3nc(Nc4cccc(N5CCN(C)CC5)c4)sc3nc2c1 | inactive | inactive

Row | SMILES | Potency [1] | Potency [2]
45 | COCCNC(=O)Nc1ccc2nc(-c3cccs3)c(-c3cccs3)nc2c1 | inactive | inactive
46 | N=c1c2c(ccn1Cc1ccccc1)Oc1ccc3ccccc3c1C2c1ccccc1 (configuration not stated) | inactive | inactive
47 | CC(C)C1CCC(C(=O)Nc2ccc(S(=O)(=O)Nc3nccs3)cc2)CC1 (configuration not stated) | inactive | inactive
48 | Cc1cnc(-c2ccccc2CO)nc1NCc1ccc(-c2cccnc2)cc1 | inactive | inactive
49 | Cc1ccc(OCCn2c(CCNC(=O)c3cc(F)cc(F)c3)nc3ccccc32)cc1 | inactive | inactive
50 | CNC1CCC(N(Cc2ccc(OC)c(-c3ccc(C#N)cc3)c2)C(=O)c2sc3ccccc3c2Cl)CC1 (configuration not stated) | inactive | inactive
51 | O=C(CSc1nc2ccc(S(=O)(=O)N3CCOCC3)cc2[nH]1)N1CCOCC1 | inactive | inactive
52 | CCOc1ccc(CCNC(=O)c2cc3ccccc3n2C)cc1OCC | inactive | inactive
53 | Cn1c(SCC(=O)c2cc3ccccc3o2)nnc1-c1ccccc1 | inactive | inactive
54 | CC(=O)Nc1sc2c(c1-c1ncco1)CCNC2 | inactive | inactive
55 | Cc1cc(C)nc(NC(=S)N2CCN(c3ccc(F)c(F)c3)CC2)c1 | inactive | inactive
56 | CCCCN1C(=O)c2ccccc2C1=O | inactive | inactive
57 | Cc1ccc(NS(=O)(=O)c2cc3c(cc2NC(C)C)NC(=O)CC3)cc1C | inactive | inactive
58 | Cc1cc(N[S+](=O)([O-])c2ccc(NC(=O)Cc3ccc(F)c(C)c3)cc2)no1 | inactive | inactive
59 | N#Cc1c(-c2ccccc2C(F)(F)F)nc2ccccc2c1NCc1ccc(-c2cccnc2)cc1 | inactive | inactive
60 | O=C(Nc1ccc2ccccc2c1)Nc1nnc(-c2ccccc2)s1 | inactive | inactive
61 | CCN(CC)CCn1c(-c2ccccc2)nc2c(NC3CCCCC3)nc(C)nc21 | inactive | inactive
62 | CC(=O)Nc1sc2c(c1-c1nc3ccccc3s1)CCN(C)C2 | inactive | inactive
63 | CC(C)(C)OC(=O)N[C@@H](Cc1ccc(OS(=O)(=O)c2cccc3cnccc23)cc1)C(=O)N1CCCN(C(=O)OC(C)(C)C)CC1 | inactive | inactive
64 | COc1ccc(Cl)cc1S(=O)(=O)N1CCN(S(=O)(=O)c2ccc3c(c2)OCCO3)CC1 | inactive | inactive
65 | Cc1cc(NS(=O)(=O)c2ccc(N(C)C(=O)Cc3ccc(Cl)c(Cl)c3)cc2)no1 | inactive | inactive
66 | CCCCc1ccc(C(=O)Nc2ccc(S(=O)(=O)Nc3nccs3)cc2)cc1 | inactive | inactive

Row | SMILES | Potency [1] | Potency [2]
67 | COc1ccc(OC)c(-c2nnc(NC(=O)Nc3ccc4ccccc4c3)s2)c1 | inactive | inactive
68 | CCOC(=O)CCc1cc(F)c(S(=O)(=O)N2CCN(S(=O)(=O)c3ccc4c(c3)OCCO4)CC2)cc1F | inactive | inactive
69 | C=C[C@@]12COC(=O)C(=C)C1[C@@H](O)[C@H](C(=C)C(=O)OC)[C@@H](OC(=O)C(=C)CO)C2 (some centres not stated) | inactive | inactive
70 | N[C@@H](Cc1ccccc1)C(=O)Nc1ccc(Cl)cc1C(=O)c1ccc[nH]1 | inactive | inactive
71 | Cc1ccc(OCCn2c(CCNC(=O)c3ccc(Cl)cc3)nc3ccccc32)cc1 | inactive | inactive
72 | O=C(Nc1ccccc1)C1CCN(c2ncc(-c3ccc4c(c3)OCCCO4)s2)CC1 | inactive | inactive
73 | COc1ccc(-c2nnc3n2N=C(c2ccc(OC)cc2OC)CS3)cc1 | inactive | inactive
74 | Cc1ccc(C(=O)Nc2ccccc2C(=O)Nc2nc(-c3ccccc3)cs2)cc1 | inactive | inactive
75 | CC(C)c1ccc(=O)n(CC(=O)NCCc2ccccc2)n1 | inactive | inactive
76 | O=C1c2ccccc2C(=O)N1c1nccs1 | inactive | inactive
77 | Cc1ccc(OCCn2c(CCNC(=O)Cc3cccc(F)c3)nc3ccccc32)cc1 | inactive | inactive
78 | CC(=O)Nc1sc2c(c1-c1ccc(Cl)cc1)CCNC2 | inactive | inactive
79 | COc1ccc(C2Nc3ccccc3C(=O)N2Cc2ccco2)cc1CSc1c(C)cccc1C (configuration not stated) | inactive | inactive
80 | CC(C)Nc1cccc(S(=O)(=O)N2CCCN(S(=O)(=O)c3ccc4c(c3)OCCO4)CC2)c1 | inactive | inactive
81 | O=C(Nc1nc(-c2ccccc2)cs1)c1ccccc1-n1cnnn1 | inactive | inactive
82 | CN1CCN(c2nnc(NC(=O)Nc3ccc(Cl)c(Cl)c3)s2)CC1 | inactive | inactive
83 | C#CCOc1ccc(-c2nnc3n2N=C(c2ccc(OC)c(OCC(C)=O)c2)CS3)cc1 | inactive | inactive
84 | CC(C)(C)NC(=O)Nc1nnc(-c2ccncc2)s1 | inactive | inactive
85 | CCc1nn2c(=O)cc(NC3CNC3)nc2s1 | inactive | inactive
86 | FC(F)(F)c1ccccc1-c1nc(NCc2ccc(-c3ccc(Cl)cc3)cc2)c2ccccc2n1 | inactive | inactive
